Screens: PubChem BioAssay, National Center for Advancing Translational Sciences (NCATS)
This is a sample that favours compounds with a hit; in the whole collection about 21% have one here.
Pf growth 48h = Primary qHTS for delayed death inhibitors of the malarial parasite plastid, 48 hour incubation | P. falciparum luciferase growth in erythrocytes, 48 h | Potency, µM (doses to about 28.7 µM), hits mostly inhibitors | 310,000 compounds, 5.9% hits
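Growth was read as firefly luciferase luminescence after a 48 h, 37 C, 5% CO2 exposure of compounds to reporter-bearing P. falciparum cultures (0.1% parasitemia, 2% hematocrit final) in Albumax-supplemented RPMI 1640.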
CHX counter = Cycloheximide Counterscreen for Small Molecule Inhibitors of Shiga Toxin; 300,000 compounds, 12% hits; max response, %; cell reporter, cycloheximide protein synthesis inhibition counterscreen; AID 2314, 2010; in the data active = max response mostly above about 13%, no sharp cut-off; inactive = mostly below about 14%; note: read at 38.3 µM for the half of the compounds with a filed dose
NS1 inh = qHTS Assay for Inhibitors of Influenza NS1 Protein Function | 270,000 compounds, 0.4% hits | AID 2326, 2010 | Potency, µM (top dose mostly 46.1 µM); calls by dose curve; note: actives are rising curves; nearly all actives have a fitted effect of over 50% in size
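Recovery from NS1-induced slow growth read by OD600 in budding yeast switched to galactose assay medium (pH 6.0, -URA) at 1:100 dilution. Compound 23 nl per well; the matching strain lacking NS1 serves as control.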
Pf growth 96h = Primary qHTS for delayed death inhibitors of the malarial parasite plastid, 96 hour incubation; P. falciparum luciferase reporter growth, 96 h; Potency, µM (series often up to 28.7 µM), usual class: inhibitors; 320,000 compounds, 6.9% hits; AID 504834, 2011
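Parasite growth measured via integrated firefly luciferase reporter in P. falciparum. Infected erythrocytes at 2% hematocrit, 0.05% parasitemia final were treated 96 hours at 37 C under 5% CO2, and luminescence was read.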
Shiga inhibitor = A qHTS for Small Molecule Inhibitors of Shiga Toxin. Vero cells, Shiga toxin protein synthesis inhibition reporter. inhibition, % at 38.7 µM. 290,000 compounds, 9.2% hits; in the data active = inhibition mostly above about 28%, no sharp cut-off; inactive = mostly below about 43%
NS1 inh valid = Assay for Inhibitors of Influenza NS1 Protein Function: Hit Validation | shares compounds with NS1 inh | influenza NS1 function cell assay, 15-point titration | activity change, negative = inhibition, % at 32.9 µM | 1,400 tested, under 10 active | AID 492980, 2010; calls by dose curve
PR8 titer = Assay for Inhibitors of Influenza NS1 Protein Function: Influenza virus replication assay in MDCK cells infected with virus A/PR/8/34; shares compounds with NS1 inh; MDCK infected influenza A/PR/8/34, virus titer TCID50; hits give low values; virus titer (log TCID50), log10 TCID50 at 5 µM; 95 compounds, 30% hits; call rule not given here
Hits are given with their value; – = inactive; ? = inconclusive; · = not tested or not shown; + = active, no number. Unless noted, calls come from the whole dose curve; as a rule, active = well fitted inhibition curve with a large enough effect; inconclusive = small, poorly fitted or top-dose-only effect, or another doubt; inactive = no such curve, though single readings can be large or run the other way.

SMILES	Pf growth 48h	CHX counter	NS1 inh	Pf growth 96h	Shiga inhibitor	NS1 inh valid	others
COc1ccc(C=C(c2nc3ccccc3s2)c2nc3ccccc3s2)cc1O	?	89.0	15.8µM	?	+	–
O=C1OCc2cc(NC(=O)C34CC5CC(CC(C5)C3)C4)ccc21	–	–	–	?	–	·
COc1ccc(C(=O)OCC(=O)Nc2cc(S(=O)(=O)N3CCOCC3)ccc2N2CCCC2)cc1	–	–	–	–	–	·
CCCOP(=O)(c1ccc(N(C)C)cc1)C(Nc1ccccc1)c1ccc(N(C)C)cc1 (configuration not stated)	2.6µM	–	20µM	8.3µM	–	–
CN1CCC(N(C)C(=O)c2ccc(Cl)c(S(=O)(=O)N3CCOCC3)c2)CC1	–	·	·	–	·	·
O=S(=O)(Nc1cccc(-c2ccc(N3CCCCCC3)nn2)c1)c1cccc(F)c1	–	39.8	?	–	115.7	–
COc1ccccc1C/C(N)=N/OC(=O)COc1ccc(C)cc1	–	–	?	2.1µM	–	?
CCCCC1=CC2=CC(=O)C(C)(OC(=O)CC)C(=O)C2=CN1CCc1ccccn1 (configuration not stated)	?	–	?	?	–	–
CCN(CC)c1nc(N)n(CCSC(=S)N(C)C)c(=O)n1	–	–	?	?	–	–
COc1ccc(C2NC(C(=O)O)Cc3c2[nH]c2ccccc32)cc1OC (configuration not stated)	–	–	?	·	–	–
O=C(Nc1ccccc1Oc1ccccc1)c1ccc(Br)o1	–	–	?	–	–	?
CCCC(=O)Nc1ccc(S(=O)(=O)Nc2cc(OC)ncn2)cc1	–	–	–	–	–	·
COc1cc(/C=C2/SC(=S)N(Cc3ccccc3)C2=O)ccc1OCC(=O)O	–	–	?	–	·	·
O=C(CSCC(=O)N1CCCc2ccccc21)Nc1nc(-c2ccccc2)cs1	–	18	20µM	–	–	–
COc1ccc(/C=C\C(=O)NCc2ccc3c(c2)cc(C)n3C)cc1OC	?	–	11µM	?	–	–	PR8 titer=–
Cc1ccnc(OC(C(=O)O)C(OCc2ccccc2)(c2ccccc2)c2ccc(C(F)(F)F)cc2)n1 (configuration not stated)	–	–	?	?	–	–
CCSc1nnc(-c2ccncc2)o1	–	–	–	–	–	·
Cc1ccc(Cn2c(SCC(=O)N3CC(=O)Nc4ccccc43)nc3ccccc3c2=O)cc1	?	–	12.6µM	13.1µM	–	–
O=C(O)C(Cc1c[nH]c2ccccc12)NS(=O)(=O)c1cccc(Cl)c1Cl (configuration not stated)	·	–	–	–	–	·
O=C(O)c1ccc(Nc2ccnc3cc(Cl)ccc23)cc1O	·	·	–	·	·	·
Cc1cc2cc(CNC(=O)c3cccs3)ccc2n1C	?	38	?	·	56	–
CCOc1cc(C(=O)NCC(=O)N/N=C/c2sccc2C)cc(OCC)c1OCC	?	–	–	–	–	·
Nc1cccc(Cl)c1N1CCOCC1	–	–	–	–	–	·
O=C(c1cc(Br)ccc1Cl)N1CCN(c2ccccn2)CC1	–	–	–	–	–	·
C/C(=N/NC(=O)c1ccc(Cl)s1)c1cccnc1	–	–	–	–	–	·
SMILES	Pf growth 48h	CHX counter	NS1 inh	Pf growth 96h	Shiga inhibitor	NS1 inh valid	others
O=C(CSc1nc(O)c(Cc2ccccc2)c(=O)[nH]1)N1CCOCC1	?	–	?	–	–	–	PR8 titer=–
c1nc(NC2CCCCCC2)c2[nH]cnc2n1	?	–	10µM	?	–	–
O=C(O)CC/C(=C\c1cccc(NC(=O)c2ccccc2Cl)c1)c1nc2ccccc2s1	–	–	?	–	–	–
CCCCC(C(=O)O)C(C)CC(=O)Nc1ccn(-c2ccccc2)n1 (configuration not stated)	–	–	2.8µM	–	–	–
CCOc1ccc(/C=C/C(=O)Oc2ccccc2)cc1	?	–	–	?	–	·
CCc1ccc(NC(=O)CNC(=O)c2cn(-c3ccccc3OC)c(=O)c3ccccc23)cc1	·	–	11µM	?	–	–	PR8 titer=–
CC(C)(C)C(=O)Nc1ccc(C(=O)N/N=C/c2ccccc2OC(=O)c2ccc(Cl)cc2)cc1	?	–	10µM	?	–	–
Cc1nc2ccc([N+](=O)[O-])cc2[nH]1	–	–	·	–	–	·
COc1cc(OC)cc(-c2nnc(SCC(=O)N(Cc3ccccc3)C(C)(C)C)o2)c1	?	–	–	–	–	·
CCOC(=O)Cc1cc(=O)n(-c2nc3ccccc3s2)[nH]1	–	–	10µM	?	–	–
C=CCN1CC(c2nc3ccccc3n2CCOc2ccccc2)CC1=O (configuration not stated)	11.7µM	–	?	–	–	–
Cc1nc2ccc(-c3nc4ccccc4[nH]3)cc2[nH]1	–	35	?	–	60	–
C/C(CCc1ccc2c(c1)OCO2)=N\N=C1\NC(=O)CC(C(=O)Nc2ccccc2F)S1 (configuration not stated)	–	–	·	–	–	·
O=C1c2cccc3c(N4CCOCC4)c([N+](=O)[O-])cc(c23)C(=O)N1c1cccc2ccccc12	?	–	?	10.4µM	–	–
COC(=O)C1=C(N)Oc2cc(C)n(CCN3CCOCC3)c(=O)c2C1c1cccnc1 (configuration not stated)	–	–	–	–	–	·
COc1ccc(CN2CCN(S(=O)(=O)c3ccc(NC(C)=O)cc3)CC2)cc1	?	–	?	?	–	–
COc1ccc(C(=O)Nc2c(N)nc(SCC(=O)Nc3ccc(NC(C)=O)cc3)[nH]c2=O)cc1OC	–	–	22.4µM	10.4µM	–	–
COc1ccc(S(=O)(=O)NC(C)CCc2ccccc2)cc1 (configuration not stated)	–	–	–	–	–	·
O=C(O)CCC/C=C\C[C@@H]1[C@@H](CC[C@@H](O)CCc2ccccc2)[C@H](O)C[C@@H]1O	·	–	·	·	–	·
Cc1nn(C)c(N)c1C(O)(c1nccn1C)C(F)(F)F (configuration not stated)	–	–	–	–	–	·
CCOC(=O)c1cccc(NC(=O)N[C@@H](C)C(=O)OC)c1	–	–	–	–	–	·
COc1ccc(NC(=O)/C(C#N)=C/c2ccc3c(c2)n(C)c(=O)n3C)cc1	–	–	–	–	–	·
O=C(/C=C/c1cc([N+](=O)[O-])ccc1OC(F)F)Nc1cccc2ccccc12	–	–	–	–	–	·
